Test results reported in PMC5540273 (PLoS ONE, 2017).

Experiments:
Details in all cases: concentration: 1 μM, replicates: in singlicate; n = 1
[1] = system: T1, DMPK2
T1 construct: gene CDC42BPG

[2] = system: DMPK
[3] = system: T2, DRAK1
T2 construct: gene STK17A

[4] = system: T3, DRAK2
T3 construct: gene STK17B

[5] = system: DYRK1A
[6] = system: DYRK1B
[7] = system: DYRK2
[8] = system: EGFR
[9] = system: EIF2AK1
[10] = system: EPHA1
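Note: KINOMEscan kinase panel screen.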

Structure (SMILES) | %Inh [1] [%] | %Inh [2] [%] | %Inh [3] [%] | %Inh [4] [%] | %Inh [5] [%] | %Inh [6] [%] | %Inh [7] [%] | %Inh [8] [%] | %Inh [9] [%] | %Inh [10] [%]
CCn1c(-c2c(N)noc2C)nc2cnccc21 [SB-737856] | 99.8 | 0 | 0 | 0 | 30 | 0 | 4 | 24 | 3 | 0
CNc1nc(-c2ccc3c(N)n[nH]c3c2)cc(N2C[C@@H](C(=O)Nc3ccccc3)CC[C@H]2C)n1 [GSK2298859] | 13 | 0 | 97.6 | 80 | 15 | 0 | 10 | 31 | 0 | 14
O=c1cc(N2CCOCC2)nc2n(Cc3cccc(Cl)c3Cl)c3ccccc3n12 [GSK2299009] | 24 | 10 | 3 | 0 | 28 | 15 | 16 | 30 | 24 | 14
Nc1cccc(-c2ccc3c(N)n[nH]c3c2)n1 [GSK2192730] | 0 | 0 | 68 | 0 | 25 | 21 | 52 | 0 | 0 | 14
Nc1nccc(-c2c(-c3ccc(F)cc3)ncn2C2CCN(Cc3ccccc3)CC2)n1 [SB-219980] | 52 | 0 | 10 | 14 | 0 | 0 | 14 | 10 | 0 | 0
Cc1ccccc1-c1cc(-c2c[nH]nc2-c2ccccn2)ccn1 [GW680061] | 0 | 0 | 2 | 0 | 14 | 0 | 0 | 38 | 0 | 3
CNCc1ccc2nc(NC(=O)c3ccc(C(C)(C)C)cc3)cn2c1 | 0 | 7 | 11 | 24 | 35 | 0 | 6 | 0 | 4 | 4
COc1ccc(Nc2nccc(NCCNC(=O)Nc3cc(C)ccc3C)n2)cc1 [GSK1379899] | 0 | 0 | 0 | 0 | 18 | 7 | 2 | 27 | 0 | 5
Cn1cncc1C(=O)NC1CCN(c2ccnc(Nc3ccc(F)cc3)n2)C1 (stereo not shown) [GSK1379717] | 0 | 0 | 0 | 0 | 0 | 21 | 0 | 15 | 3 | 2
COc1ccc(Nc2nccc(N3CCC(NC(=O)C(C)c4ccc(Cl)cc4)C3)n2)cc1 (stereo not shown) [GSK1379735] | 0 | 0 | 8 | 0 | 12 | 0 | 3 | 14 | 77 | 0
COc1ccc(-c2coc3ccc(-c4nnc(C)o4)cc23)cc1 | 0 | 0 | 0 | 0 | 40 | 0 | 0 | 0 | 0 | 0
O=C(Nc1n[nH]c2cc(-c3ccsc3)ccc12)C1CC1 [SB-732932] | 0 | 0 | 17 | 0 | 0 | 12 | 28 | 0 | 0 | 3
CC(=O)c1c(C)c2cnc(Nc3ccc(N4CCNCC4)cn3)nc2n(C2CCCC2)c1=O | 96 | 15 | 8 | 5 | 0 | 0 | 0 | 4 | 0 | 24
c1ccc(-c2ccnc3[nH]ccc23)cc1 [SB-693578] | 0 | 0 | 8 | 0 | 34 | 0 | 19 | 17 | 6 | 25
COC(=O)c1cccc(NC(=O)NC2CCN(c3ccnc(Nc4ccc(F)cc4)n3)C2)c1 (stereo not shown) [GSK1379725] | 0 | 0 | 0 | 0 | 18 | 0 | 0 | 0 | 0 | 8
COc1ccc2cc(-c3nc(-c4ccccc4C(C)C)[nH]c3-c3ccncc3)ccc2c1 [SB-660566] | 0 | 0 | 6 | 0 | 31 | 15 | 7 | 18 | 3 | 22
CC[C@@H]1CO[C@H](C(=O)Nc2ccccc2)CN1c1cc(-c2ccc3c(N)n[nH]c3c2)nc(NC)n1 [GSK2376236] | 5 | 0 | 95.3 | 68 | 1 | 0 | 12 | 71 | 0 | 3

Structure (SMILES) | %Inh [1] [%] | %Inh [2] [%] | %Inh [3] [%] | %Inh [4] [%] | %Inh [5] [%] | %Inh [6] [%] | %Inh [7] [%] | %Inh [8] [%] | %Inh [9] [%] | %Inh [10] [%]
O=C(Nc1n[nH]c2nc(-c3ccco3)c(Br)cc12)C1CCN(Cc2ccccc2)C1.O=C(O)[C@H](O)[C@@H](O)C(=O)O (stereo not shown) [SB-742034] | 0 | 0 | 11 | 13 | 22 | 0 | 32 | 1 | 33 | 0
CCn1c(-c2ccccc2)nc2cnccc21 [SB-733416] | 0 | 0 | 32 | 12 | 23 | 0 | 0 | 37 | 0 | 22
Cl.Cl.Cl.N#Cc1ccc(CCNc2nccc(-c3cccc(CN4CCNCC4)c3)n2)cc1 [GSK2137462] | 41 | 10 | 0 | 0 | 0 | 0 | 24 | 11 | 2 | 19
CNc1nc(-c2ccc3c(N)n[nH]c3c2)cc(N2C[C@@H](C(=O)NC3CCCCC3)OC[C@H]2C)n1 [GSK2375584] | 11 | 0 | 39 | 2 | 7 | 0 | 0 | 24 | 0 | 14
Cc1ccc(NC(=O)Nc2ccccc2F)cc1-c1ccc(C(=O)Nc2ccncc2)cc1 [GSK1398477] | 16 | 3 | 1 | 0 | 26 | 8 | 17 | 24 | 0 | 0
COc1ccc(Nc2nccc(-c3ccc(NC(=O)c4cc5cc(F)ccc5[nH]4)cc3)n2)cc1 [GSK1229496] | 4 | 0 | 69 | 19 | 14 | 0 | 0 | 14 | 0 | 0
Cc1ccccc1Cn1ccn2c(=O)cc(N3CCOCC3)nc12 [GSK2269905] | 0 | 0 | 0 | 0 | 16 | 0 | 0 | 15 | 8 | 4
Cc1c(Cn2c(C)c(C)n3c(=O)cc(N4CCOCC4)nc23)cccc1C(F)(F)F [GSK2328680] | 0 | 0 | 7 | 0 | 4 | 2 | 6 | 11 | 0 | 20
O=C1NC(=O)C(c2ccc(Cl)cc2)=C1Nc1cccc(Cl)c1 [SB-317651] | 0 | 0 | 4 | 0 | 15 | 52 | 1 | 20 | 4 | 0
Cc1cnc(N)c(/C=C/c2cncc(C(=O)NCCc3ccc(Cl)cc3Cl)c2)c1.Cl [GSK190937] | 3 | 0 | 18 | 0 | 8 | 15 | 4 | 0 | 0 | 0
CC(=O)c1cccc(NC(=O)NC2CCN(c3ccnc(Nc4ccc(F)cc4)n3)C2)c1 (stereo not shown) [GSK1379710] | 6 | 0 | 6 | 0 | 0 | 27 | 17 | 18 | 0 | 7
COc1ccc(CSc2nnc(-c3ccc4nccn4c3)o2)cc1C(F)(F)F | 2 | 41 | 31 | 0 | 41 | 41 | 0 | 4 | 7 | 0
O=C(Nc1n[nH]c2nc(-c3cccs3)c(Br)cc12)C1CC1 [SB-735297] | 0 | 0 | 25 | 0 | 13 | 0 | 26 | 0 | 0 | 21
COc1ccc(Nc2nccc(N3CCC(NC(=O)c4cc5ccccc5s4)C3)n2)cc1 (stereo not shown) [GSK1379738] | 7 | 0 | 0 | 0 | 15 | 0 | 0 | 0 | 0 | 17
CC(C)c1ccc(O)cc1Nc1ccnc2ccc(C(F)(F)F)cc12 [GW482059] | 0 | 0 | 10 | 0 | 13 | 16 | 8 | 37 | 3 | 6
Cc1c(Cn2c3ccccc3n3c(=O)cc(N4CCOCC4)nc23)cccc1C(F)(F)F [GSK2306394] | 0 | 0 | 0 | 0 | 7 | 0 | 14 | 48 | 0 | 0
CNC(=O)c1ccc(C)c(-n2c(C)cc(OCc3ccc(F)cc3F)c(Br)c2=O)c1 | 0 | 0 | 1 | 0 | 0 | 56 | 0 | 0 | 0 | 5
